Several values for one entry are separate records, joined by “and”; a condition that tells them apart may be missing. Equal entries are not always repeated. Activity calls are given as the source filed them.
Assays:
[1] = system: PRMT1 (protein arginine N-methyltransferase 1); assay: small molecules binding arginine methyltransferase PRMT1 – biochemical, small-molecule microarray, 635 nm fluorescence, primary screen (AID 1088); conditions: higher = more signal;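 further: binding of Prmt1 protein to compounds spotted on small-molecule microarray slides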
[2] = growth effects on S. cerevisiae YJM789 – YJM789 clinical isolate, OD600, 24 h, basal, primary screen (AID 1089); conditions: higher = more signal, called active from +8 up or from −8 down;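 further: growth of clinical yeast isolate S. cerevisiae YJM 789 seeded 1000 cells per well; test concentration not given here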
[3] = S. pombe growth modifiers, basal conditions – strain 972, OD600, 24 h, no modulator, primary screen (AID 1090);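 further: basal condition with compound alone and no growth modifier present; test concentration not given here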; conditions: S. pombe 972 growth, higher = more signal, called active from +8 up or from −8 down
[4] = budding yeast growth modifiers under rapamycin – strain BY4716, OD600, 96 h, primary screen (AID 1091); further: test concentration not given here; conditions: S. cerevisiae BY4716 + rapamycin, higher = more signal, called active from +8 up or from −8 down
[5] = target: Torsin-1A-interacting protein 2 (Homo sapiens) (UniProt Q8NFQ8); assay: small molecules binding lysate-expressed LULL1 – cell lysate, human LULL1 lysate, 635/667 nm fluorescence, primary screen (AID 1092); conditions: small-molecule microarray, hLULL1 lysate binding, 635 nm fluorescence; higher = more signal;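 further: probe is lysate of COS7 cells overexpressing human LULL1; score merges per-feature 667 nm fluorescence with signal-to-noise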
Sequence of Torsin-1A-interacting protein 2 (Homo sapiens) (Q8NFQ8 whole entry, looked up): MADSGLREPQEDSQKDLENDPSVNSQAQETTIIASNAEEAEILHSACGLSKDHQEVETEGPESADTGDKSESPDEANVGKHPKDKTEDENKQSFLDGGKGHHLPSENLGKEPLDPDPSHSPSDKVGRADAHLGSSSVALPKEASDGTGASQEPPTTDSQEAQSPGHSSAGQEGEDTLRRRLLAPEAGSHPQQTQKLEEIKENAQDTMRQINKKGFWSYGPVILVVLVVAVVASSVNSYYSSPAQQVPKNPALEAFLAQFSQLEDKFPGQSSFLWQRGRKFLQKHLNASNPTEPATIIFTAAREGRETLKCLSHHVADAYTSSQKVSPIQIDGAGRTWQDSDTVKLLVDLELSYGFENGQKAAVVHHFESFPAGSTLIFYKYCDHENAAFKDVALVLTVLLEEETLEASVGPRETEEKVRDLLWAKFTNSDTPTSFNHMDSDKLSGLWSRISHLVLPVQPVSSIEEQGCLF

[6] = optical density change of DRC41 E. coli – strain DRC41, OD650, 24 h, E. coli filamentation project, primary screen (AID 1093);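 further: MC1000 strain lacking acrAB efflux and sulA so SOS filamentation is blocked; test concentration not given here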; conditions: E. coli DRC41 growth, higher = more signal, called active from +8 up or from −8 down
[7] = probe aLefty2 binding to arrayed compounds – biochemical, biotinylated probe, 635/667 nm fluorescence, primary screen (AID 1094); conditions: small-molecule microarray, higher = more signal;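 further: score merges spot fluorescence near 667 nm with spot signal-to-noise ratio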
[8] = system: Noggin (protein binding on small-molecule microarray); assay: small molecules binding Noggin protein – biochemical, 635/667 nm fluorescence, primary screen (AID 1095); conditions: 635 nm fluorescence, higher = more signal;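 further: score merges 667 nm feature fluorescence with signal to noise over triplicate slides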
[9] = target: Neurogenic locus notch homolog protein 3 (Homo sapiens) (UniProt Q9UM47); assay: small molecules binding NOTCH3 protein – biochemical, 635/667 nm fluorescence, primary screen (AID 1096); conditions: small-molecule microarray, 635 nm fluorescence, higher = more signal
Sequence of Neurogenic locus notch homolog protein 3 (Homo sapiens) (Q9UM47 whole entry, looked up): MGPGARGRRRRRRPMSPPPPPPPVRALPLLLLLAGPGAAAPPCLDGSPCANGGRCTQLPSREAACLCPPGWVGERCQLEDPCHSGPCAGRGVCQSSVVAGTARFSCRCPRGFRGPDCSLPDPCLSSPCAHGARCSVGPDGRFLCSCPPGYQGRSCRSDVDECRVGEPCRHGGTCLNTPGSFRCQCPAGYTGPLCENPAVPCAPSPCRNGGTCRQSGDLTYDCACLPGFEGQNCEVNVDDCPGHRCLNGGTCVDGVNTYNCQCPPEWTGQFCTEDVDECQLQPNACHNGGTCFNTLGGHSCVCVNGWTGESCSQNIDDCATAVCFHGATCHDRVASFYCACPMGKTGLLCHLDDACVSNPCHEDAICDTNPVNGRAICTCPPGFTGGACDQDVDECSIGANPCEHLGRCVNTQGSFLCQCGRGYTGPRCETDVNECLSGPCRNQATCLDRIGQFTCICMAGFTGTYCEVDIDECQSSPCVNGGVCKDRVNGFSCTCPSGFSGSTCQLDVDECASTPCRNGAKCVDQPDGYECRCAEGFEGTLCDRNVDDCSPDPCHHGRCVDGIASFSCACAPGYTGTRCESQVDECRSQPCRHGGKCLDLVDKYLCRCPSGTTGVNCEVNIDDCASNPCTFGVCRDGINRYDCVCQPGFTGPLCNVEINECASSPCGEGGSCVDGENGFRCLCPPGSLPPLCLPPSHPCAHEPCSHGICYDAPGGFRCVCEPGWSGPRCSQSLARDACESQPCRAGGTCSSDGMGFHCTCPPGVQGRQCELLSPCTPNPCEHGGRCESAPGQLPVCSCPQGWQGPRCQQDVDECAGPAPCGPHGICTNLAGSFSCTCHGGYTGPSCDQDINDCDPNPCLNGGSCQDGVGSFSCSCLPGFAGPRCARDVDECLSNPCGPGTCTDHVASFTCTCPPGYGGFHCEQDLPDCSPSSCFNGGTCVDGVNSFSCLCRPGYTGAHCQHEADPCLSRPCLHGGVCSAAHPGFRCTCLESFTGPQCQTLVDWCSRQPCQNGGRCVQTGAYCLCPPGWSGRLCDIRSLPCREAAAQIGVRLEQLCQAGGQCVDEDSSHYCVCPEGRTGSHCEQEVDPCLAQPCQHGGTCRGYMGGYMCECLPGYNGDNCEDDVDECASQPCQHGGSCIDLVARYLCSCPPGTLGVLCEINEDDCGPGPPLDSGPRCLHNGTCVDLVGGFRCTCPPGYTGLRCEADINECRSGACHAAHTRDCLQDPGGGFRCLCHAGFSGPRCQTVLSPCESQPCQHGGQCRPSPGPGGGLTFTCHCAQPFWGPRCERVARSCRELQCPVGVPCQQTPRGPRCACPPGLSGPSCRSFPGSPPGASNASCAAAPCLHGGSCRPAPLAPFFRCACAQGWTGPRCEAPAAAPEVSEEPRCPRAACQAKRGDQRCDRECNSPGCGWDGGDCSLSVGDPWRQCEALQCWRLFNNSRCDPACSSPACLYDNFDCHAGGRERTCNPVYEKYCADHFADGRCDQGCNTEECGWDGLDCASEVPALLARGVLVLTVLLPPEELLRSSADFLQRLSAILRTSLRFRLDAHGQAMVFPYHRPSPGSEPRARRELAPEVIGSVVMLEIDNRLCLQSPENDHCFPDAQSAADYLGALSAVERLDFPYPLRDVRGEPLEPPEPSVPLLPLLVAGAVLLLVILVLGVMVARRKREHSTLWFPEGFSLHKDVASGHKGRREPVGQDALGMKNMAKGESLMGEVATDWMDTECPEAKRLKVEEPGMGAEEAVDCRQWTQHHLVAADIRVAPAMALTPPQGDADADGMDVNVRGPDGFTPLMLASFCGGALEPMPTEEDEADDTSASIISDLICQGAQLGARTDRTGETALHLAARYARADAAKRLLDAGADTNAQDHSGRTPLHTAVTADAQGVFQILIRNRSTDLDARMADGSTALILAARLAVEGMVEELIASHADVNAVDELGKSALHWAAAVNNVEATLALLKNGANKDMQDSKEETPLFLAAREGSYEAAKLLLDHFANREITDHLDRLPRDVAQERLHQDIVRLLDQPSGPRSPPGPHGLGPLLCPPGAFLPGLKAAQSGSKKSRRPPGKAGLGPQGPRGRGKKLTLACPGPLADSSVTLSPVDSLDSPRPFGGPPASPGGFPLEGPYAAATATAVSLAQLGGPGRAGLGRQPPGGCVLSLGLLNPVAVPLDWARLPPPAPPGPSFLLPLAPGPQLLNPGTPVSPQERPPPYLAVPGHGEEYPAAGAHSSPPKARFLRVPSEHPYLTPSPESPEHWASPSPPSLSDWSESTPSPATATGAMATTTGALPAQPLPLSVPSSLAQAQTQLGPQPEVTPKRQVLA

[10] = probe aEGFR binding to arrayed compounds – biochemical, biotinylated probe, 635/667 nm fluorescence, primary screen (AID 1097); conditions: small-molecule microarray, higher = more signal;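 further: probe is a biotinylated anti-EGFR antibody binding compounds printed on slides; score combines fluorescence near 667 nm and signal to noise of each spot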
[11] = system: Plasmodium falciparum Sir2 (PF13_0152, Sir2A); assay: Plasmodium falciparum Sir2A binding compounds – biochemical, small-molecule microarray, 635 nm fluorescence, primary screen (AID 1098); conditions: fluorescence 635 nm, higher = more signal;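 further: score merges spot fluorescence intensity with its signal-to-noise ratio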
[12] = probe aDKK1 binding to arrayed compounds – biochemical, biotinylated probe, 635/667 nm fluorescence, primary screen (AID 1099); conditions: small-molecule microarray, higher = more signal;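 further: score merges 667nm spot fluorescence with signal to noise across triplicate slides; reference of the scale not given here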
[13] = probe aCHRDL2 binding to arrayed compounds – biochemical, biotinylated probe, 635/667 nm fluorescence, primary screen (AID 1100); conditions: small-molecule microarray, higher = more signal
[14] = change in splice reporter luminescence, either direction, cell-based, HEK293, spliceosome inhibition project, primary screen (AID 1101); conditions: HEK293 splicing luciferase reporter, 24 h, higher = more signal, called active from +8 up or from −8 down;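 further: HEK293 cells carrying a splicing-competent luciferase reporter gene; test concentration not given here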
[15] = target: Fibroblast growth factor 10 (Homo sapiens) (UniProt O15520); assay: compounds binding fibroblast growth factor 10 – biochemical, small-molecule microarray, 635 nm fluorescence, primary screen (AID 1102); conditions: FGF10 binding, fluorescence 635 nm, higher = more signal
Sequence of Fibroblast growth factor 10 (Homo sapiens) (O15520 whole entry, looked up): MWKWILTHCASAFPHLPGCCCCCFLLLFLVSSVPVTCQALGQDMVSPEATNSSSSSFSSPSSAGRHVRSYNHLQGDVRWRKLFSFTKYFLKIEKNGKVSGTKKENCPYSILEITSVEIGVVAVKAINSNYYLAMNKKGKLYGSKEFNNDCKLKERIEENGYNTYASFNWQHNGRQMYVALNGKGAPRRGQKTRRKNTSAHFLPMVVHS

[16] = system: glycogen synthase kinase-3 (GSK3A per assay name; protocol says GSK3B); assay: compounds binding glycogen synthase kinase-3 – biochemical, small-molecule microarray, 635 nm fluorescence, GSK3A, primary screen (AID 1103); conditions: fluorescence 635 nm, higher = more signal; further: the record names both GSK3A and GSK3B
[17] = target: Epidermal growth factor receptor (Homo sapiens) (UniProt P00533); assay: compounds binding epidermal growth factor receptor – biochemical, small-molecule microarray, 635 nm fluorescence, primary screen (AID 1104); conditions: EGFR binding, higher = more signal;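 further: score merges 667 nm emission intensity with spot signal to noise over triplicate slides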
Sequence of Epidermal growth factor receptor (Homo sapiens) (P00533 whole entry, looked up): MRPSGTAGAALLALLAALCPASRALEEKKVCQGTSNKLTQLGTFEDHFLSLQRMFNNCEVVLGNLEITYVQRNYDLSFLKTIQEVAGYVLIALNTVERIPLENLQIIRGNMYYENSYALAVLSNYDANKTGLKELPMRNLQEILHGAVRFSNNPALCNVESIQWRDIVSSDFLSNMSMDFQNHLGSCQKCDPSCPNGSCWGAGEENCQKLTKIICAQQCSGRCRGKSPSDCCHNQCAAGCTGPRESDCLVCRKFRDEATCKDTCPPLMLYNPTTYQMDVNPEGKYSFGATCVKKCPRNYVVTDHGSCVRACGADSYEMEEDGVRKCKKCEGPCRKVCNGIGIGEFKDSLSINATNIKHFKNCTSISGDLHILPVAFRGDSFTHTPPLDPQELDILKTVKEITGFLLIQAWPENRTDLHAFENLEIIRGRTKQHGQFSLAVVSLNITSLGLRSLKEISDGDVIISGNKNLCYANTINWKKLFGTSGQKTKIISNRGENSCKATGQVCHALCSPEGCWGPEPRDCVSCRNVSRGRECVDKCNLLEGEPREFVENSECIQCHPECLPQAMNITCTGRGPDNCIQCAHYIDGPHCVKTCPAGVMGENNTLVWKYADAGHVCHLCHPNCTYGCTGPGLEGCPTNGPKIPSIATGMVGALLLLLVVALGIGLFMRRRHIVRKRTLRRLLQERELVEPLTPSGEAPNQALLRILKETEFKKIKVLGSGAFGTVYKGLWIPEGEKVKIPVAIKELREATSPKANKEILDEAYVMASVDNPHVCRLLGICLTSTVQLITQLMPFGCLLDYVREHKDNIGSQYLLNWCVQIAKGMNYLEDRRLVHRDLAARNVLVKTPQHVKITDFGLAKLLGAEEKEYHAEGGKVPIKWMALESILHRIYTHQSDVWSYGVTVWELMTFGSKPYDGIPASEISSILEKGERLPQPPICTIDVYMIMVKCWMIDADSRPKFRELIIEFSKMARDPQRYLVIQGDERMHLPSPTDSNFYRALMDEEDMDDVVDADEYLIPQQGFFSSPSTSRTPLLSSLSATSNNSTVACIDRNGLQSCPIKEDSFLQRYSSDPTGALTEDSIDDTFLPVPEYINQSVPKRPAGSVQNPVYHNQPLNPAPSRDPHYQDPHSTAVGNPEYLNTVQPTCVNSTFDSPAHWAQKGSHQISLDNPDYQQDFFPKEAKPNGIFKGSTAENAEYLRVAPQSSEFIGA

[18] = target: Follistatin-related protein 3 (Homo sapiens) (UniProt O95633); assay: compounds binding follistatin-related protein 3 – biochemical, small-molecule microarray, 635 nm fluorescence, primary screen (AID 1105); conditions: FSTL3 binding, higher = more signal;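 further: score merges emission near 667 nm and signal to noise per printed spot across three slides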
Sequence of Follistatin-related protein 3 (Homo sapiens) (O95633 whole entry, looked up): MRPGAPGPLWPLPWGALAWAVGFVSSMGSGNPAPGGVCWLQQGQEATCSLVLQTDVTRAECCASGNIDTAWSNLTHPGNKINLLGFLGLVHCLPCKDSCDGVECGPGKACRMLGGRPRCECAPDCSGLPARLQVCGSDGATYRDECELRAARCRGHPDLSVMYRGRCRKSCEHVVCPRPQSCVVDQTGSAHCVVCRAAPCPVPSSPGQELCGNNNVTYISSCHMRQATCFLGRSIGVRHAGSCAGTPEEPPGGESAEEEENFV

[19] = target: Dickkopf-related protein 1 (Homo sapiens) (UniProt O94907); assay: small molecules binding DKK1 protein – biochemical, small-molecule microarray, 635 nm fluorescence scan, primary screen (AID 1106); conditions: higher = more signal;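 further: score merges emission near 667 nm with signal to noise over three replicate slides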
Sequence of Dickkopf-related protein 1 (Homo sapiens) (O94907 whole entry, looked up): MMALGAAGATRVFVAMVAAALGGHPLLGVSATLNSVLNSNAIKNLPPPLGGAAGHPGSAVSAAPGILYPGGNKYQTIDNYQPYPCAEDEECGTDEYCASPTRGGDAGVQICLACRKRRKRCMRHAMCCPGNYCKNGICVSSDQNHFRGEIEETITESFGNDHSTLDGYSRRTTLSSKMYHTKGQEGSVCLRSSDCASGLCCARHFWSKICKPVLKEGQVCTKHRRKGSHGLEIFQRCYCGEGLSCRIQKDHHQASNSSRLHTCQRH

[20] = system: Inhibin beta A chain (activin A); assay: small molecules binding activin A – biochemical, small-molecule microarray, 635 nm fluorescence scan, primary screen (AID 1107); conditions: INHBA, higher = more signal;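 further: mouse activin A protein probed at 4.33 µg/mL on printed slides; score merges bound-protein fluorescence near 667 nm with spot signal-to-noise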

SMILES | composite z-score [1] | z-score [2] | z-score [3] | z-score [4] | composite z-score [5] | z-score [6] | composite z-score [7] | composite z-score [8] | composite z-score [9] | composite z-score [10] | composite z-score [11] | composite z-score [12] | composite z-score [13] | z-score [14] | composite z-score [15] | composite z-score [16] | composite z-score [17] | composite z-score [18] | composite z-score [19] | composite z-score [20]
C=CCN(CCCCC)C(=O)C1N(c2ccc(CCO)cc2)C(=O)C2C(C(=O)O)C3C=CC21O3 (stereo not given) | -0.303 and -0.476 | 0.0099 (inactive) and -0.194 (inactive) | -0.804 (inactive) and 0.336 (inactive) | -0.231 (inactive) and -0.137 (inactive) | -0.379 and 0.173 | 0.287 (inactive) and 1.11 (inactive) | -0.0374 and 0.699 | -1.73 and -1.08 | -0.636 and -0.651 | -0.233 and -0.145 | 0.122 and -0.0398 | -0.244 and -0.184 | 0.976 and 0.99 | -0.296 (inactive) and 0.494 (inactive) | -1.01 and -1.64 | -1.29 and -1.34 | -1.23 and -1.1 | -0.937 and -1.43 | -1.6 and -1.19 | -1.49 and -1.34
CCOC(=O)[C@H](CC(C)C)NC(=O)CCC1CC(OC(=O)NCc2cccc3ccccc23)CC2(CCCC(COC(=O)NCc3ccccc3)O2)O1 (stereo not given in full) | -0.0282 | -1.11 (inactive) | -0.0838 (inactive) | -0.395 (inactive) | -0.393 | -0.548 (inactive) | -0.221 | 0.306 | 0.156 | -0.182 | 0.929 | -0.299 | -0.103 | -2.18 (inactive) | -0.242 | -0.97 | -0.152 | -0.499 | -0.311 | 0.493
C=CCN(CCCCC)C(=O)C1N(c2c(Cl)cccc2CO)C(=O)C2C(C(=O)O)C3C=CC21O3 (stereo not given) | 0.0842 and -0.629 | 0.006 (inactive) and 0.769 (inactive) | -0.456 (inactive) and -0.0109 (inactive) | 0.59 (inactive) and 0.045 (inactive) | -0.445 and -0.75 | 0.31 (inactive) and 0.437 (inactive) | 0.156 and -0.0555 | -2.4 and -2.23 | -0.676 and -0.842 | -0.441 and -0.411 | -0.116 and 0.397 | 0.784 and 0.13 | 0.479 and 1.12 | -0.282 (inactive) and -0.455 (inactive) | -1.35 and -1.3 | -0.607 and -1.18 | -3.02 and -1.91 | -2.09 and -2.23 | -2.91 and -2.56 | -1.96 and -1.99
CO[C@H]1COC(=O)CC=C[C@H](C)[C@H](OC)COC(=O)[C@@H](C)COC(=O)CC=C[C@@H]1C | 0.65 and 1.07 | -0.23 (inactive) and -0.132 (inactive) | -0.121 (inactive) and -1.49 (inactive) | -0.324 (inactive) and -0.586 (inactive) | -0.0624 and -0.0356 | 0.432 (inactive) and 0.839 (inactive) | -0.177 and -0.239 | 0.74 and 1.2 | 0.327 and 0.287 | -0.143 and -0.103 | 0.402 and 0.0429 | -0.629 and -0.472 | -1.1 and -1.05 | -0.0265 (inactive) and -0.282 (inactive) | 0.415 and 0.242 | 0.594 and 0.65 | 0.752 and 0.715 | 0.969 and 0.59 | 1.23 and 0.743 | 1.02 and 0.17
C=CC[C@@H](O)c1ccc(O)c2ccccc12 | 1.57 and 1.49 | -22 (active) and -23.3 (active) | -20 (active) and -20.4 (active) | 6.56 (inactive) and 5.68 (inactive) | 1.01 and 0.0783 | 1.92 (inactive) and 0.416 (inactive) | -0.0511 and -0.0812 | 1.1 and 0.869 | 1.11 and 1.1 | 0.0153 and -0.0531 | 1.35 and 1.41 | -0.05 and -0.227 | -0.0013 and -0.333 | -0.879 (inactive) and 3.08 (inactive) | 0.991 and 1.34 | 0.797 and 1.25 | 1.33 and 1.15 | 1.2 and 1.43 | 0.817 and 1.14 | 1.38 and 0.954
CCCCCN1CC=CC23O[C@@H]4C=CCCOC(=O)C4[C@H]2C(=O)N(C(C)CO)[C@@H]3C1=O (stereo not given in full) | 0.432 and 0.967 | -0.772 (inactive) and 0.61 (inactive) | -0.328 (inactive) and 0.278 (inactive) | -1.48 (inactive) and 0.779 (inactive) | 1.01 and 2.94 | 1.78 (inactive) and 1.58 (inactive) | -0.401 and 0.157 | 0.157 and 0.362 | 0.311 and 0.388 | -0.386 and -0.253 | 1.83 and 0.878 | -1.21 and 0.263 | -0.532 and 0.779 | 0.691 (inactive) and 0.361 (inactive) | 0.0253 and -0.6 | 0.375 and -0.449 | -0.655 and -0.706 | 0.164 and -0.32 | -0.057 and -0.695 | -0.131 and 0.537
CCOC(=O)NN=C1C[C@@H](O)[C@@H](O)[C@@H]2[C@@H]3C(=O)N(Cc4ccccc4)C(=O)[C@@H]3CC[C@@H]12 | 0.249 | 0.872 (inactive) | 0.117 (inactive) | 0.552 (inactive) | -0.572 | -1.68 (inactive) | -0.217 | 0.406 | 0.639 | -0.282 | 0.454 | -0.287 | -0.655 | 0.477 (inactive) | 0.118 | 0.304 | 0.542 | 0.59 | 0.355 | -0.208
CO[C@@H]1COC(=O)CC=C[C@H](C)COC(=O)[C@H](C)NC(=O)CC=C[C@H]1C | 1.38 | 1.19 (inactive) | 1.04 (inactive) | 1.25 (inactive) | -0.654 | 0.18 (inactive) | -0.235 | 1.68 | 0.438 | -0.157 | 0.237 | -0.525 | -0.774 | -0.401 (inactive) | 0.754 | 0.736 | 0.715 | 0.829 | 0.951 | 0.249

From PubChem BioAssay
